According to PubChem BioAssay AID2320 (National Center for Advancing Translational Sciences (NCATS), 2010):
Results filed as inconclusive are left out. Entries that show only a call come without a potency. Calls of active or inactive are those of the source. The call rests on the fitted dose curve.

Test: A qHTS for Small Molecule Inhibitors of Shiga Toxin (Confirmatory); further: nearly all actives have a fitted effect of over 75% in size
Details: Cell-based Shiga toxin protection reporter assay; series mostly up to 38.3 µM
Potency means the concentration at half of the fitted maximal effect.

SMILES | Potency
CCC(C)C1C(C#N)=C(N)OC2=C1C(=O)CC(C)(C)C2 (configuration not stated) | inactive
O=C(NCCCO)/C(=C\c1ccco1)NC(=O)c1ccco1 | inactive
COc1ccc(NC(=O)c2cccnc2Nc2ccc(OC)cc2)cc1 | inactive
CCOC(=O)c1cnc2c(-c3cccc(Br)c3)cnn2c1C | 3.56 µM (active)
O=C(CN1CCN(c2ncc(C(F)(F)F)cc2Cl)CC1)NC(=O)NCc1ccccc1 | inactive
COc1ccc(CNC(=O)C(OC(=O)c2ccco2)c2ccccc2F)cc1 (configuration not stated) | inactive
Oc1ccc(C2C[C@H]3CC[C@@H]2C3)cc1O (some centres not stated) | 22.5 µM (active)
Cc1ccccc1C(=O)NN1CCOCC1 | inactive
CC1=C(C)C(OCCBr)N(c2cc(O)c(Cl)cc2F)C1=O (configuration not stated) | inactive
CSc1nc2ccc(N3C(=O)C4CCCCC4C3=O)cc2s1 (configuration not stated) | inactive
O=C(/C=C/c1cn(CC(O)CN2CCCCC2)c2ccccc12)c1cccs1 (configuration not stated) | inactive
Cc1sc(NC(=O)CCCC(=O)O)c(C(N)=O)c1-c1ccccc1 | 11.3 µM (active)
O=C(O)c1cc(S(=O)(=O)Nc2ccc(OCc3ccccc3)cc2)ccc1Br | 7.11 µM (active)
O=C(/C=C/Nc1ccc(F)cc1F)c1ccco1 | 0.225 µM (active)
Cc1ccc2c(c1)N(CC(=O)N1CCCC1)C(=O)CO2 | inactive
COCCCn1c(SCC(=O)OC2CCCCC2)nnc1-c1cccs1 | inactive
CCCNC(=O)c1ccc2snnc2c1 | inactive
CCOc1cc(S(=O)(=O)N2CCN(Cc3ccccc3)CC2)ccc1Br | inactive
O=S(=O)(c1ccsc1)N1CC=C(c2ccccc2)CC1 | 2.83 µM (active)
Cc1noc(C)c1S(=O)(=O)Nc1cccc(CO)c1 | inactive
CC(=O)c1ccc(NC(=O)C(C)Sc2nnc(C3CCCCC3)o2)cc1 (configuration not stated) | inactive
O=C(NC1CCCCC1)c1cccc(S(=O)(=O)N2CCCCC2)c1 | inactive
